Composite z-score and z-score data for 5 compounds are collected here from PubChem BioAssay.

The source made the active and inactive calls.

Test [1] concerns Plasmodium falciparum Sir2 (PF13_0152, Sir2A). As to the kind of experiment: Plasmodium falciparum Sir2A binding compounds – biochemical, small-molecule microarray, 635 nm fluorescence, primary screen (AID 1098).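 Note: score merges spot fluorescence intensity with its signal-to-noise ratio.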 The following applies: fluorescence 635 nm, higher = more signal.
Test [2] is described as follows: probe aDKK1 binding to arrayed compounds – biochemical, biotinylated probe, 635/667 nm fluorescence, primary screen (AID 1099).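 Note: score merges 667nm spot fluorescence with signal to noise across triplicate slides.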 The following applies: small-molecule microarray, higher = more signal.
The nature of test [3]: probe aCHRDL2 binding to arrayed compounds – biochemical, biotinylated probe, 635/667 nm fluorescence, primary screen (AID 1100). The following applies: small-molecule microarray, higher = more signal.
A short description of test [4]: change in splice reporter luminescence, either direction, cell-based, HEK293, spliceosome inhibition project, primary screen (AID 1101).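 Note: HEK293 cells carrying a splicing-competent luciferase reporter gene; test concentration not given here.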 The following applies: HEK293 splicing luciferase reporter, 24 h, higher = more signal, called active from +8 up or from −8 down. (In general: Reporter assays use an easily measured gene product as a stand-in for the process of interest.)

Test [5] addresses Fibroblast growth factor 10 (Homo sapiens) (UniProt O15520). As to the kind of experiment: compounds binding fibroblast growth factor 10 – biochemical, small-molecule microarray, 635 nm fluorescence, primary screen (AID 1102). The following applies: FGF10 binding, fluorescence 635 nm, higher = more signal.
For test [6], the system named is glycogen synthase kinase-3 (GSK3A per assay name; protocol says GSK3B). The experiment in a line: compounds binding glycogen synthase kinase-3 – biochemical, small-molecule microarray, 635 nm fluorescence, GSK3A, primary screen (AID 1103). Note: the record names both GSK3A and GSK3B. The following applies: fluorescence 635 nm, higher = more signal.
Test [7] has as its target Epidermal growth factor receptor (Homo sapiens) (UniProt P00533). As to the kind of experiment: compounds binding epidermal growth factor receptor – biochemical, small-molecule microarray, 635 nm fluorescence, primary screen (AID 1104).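 Note: score merges 667 nm emission intensity with spot signal to noise over triplicate slides.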 The following applies: EGFR binding, higher = more signal.
Test [8] concerns the target Follistatin-related protein 3 (Homo sapiens) (UniProt O95633). The experiment in a line: compounds binding follistatin-related protein 3 – biochemical, small-molecule microarray, 635 nm fluorescence, primary screen (AID 1105).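 Note: score merges emission near 667 nm and signal to noise per printed spot across three slides.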 The following applies: FSTL3 binding, higher = more signal.
The target of test [9] is Dickkopf-related protein 1 (Homo sapiens) (UniProt O94907). The experiment in a line: small molecules binding DKK1 protein – biochemical, small-molecule microarray, 635 nm fluorescence scan, primary screen (AID 1106).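 Note: score merges emission near 667 nm with signal to noise over three replicate slides.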 The following applies: higher = more signal.
Test [10] has as its system Inhibin beta A chain (activin A). As to the kind of experiment: small molecules binding activin A – biochemical, small-molecule microarray, 635 nm fluorescence scan, primary screen (AID 1107).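 Note: mouse activin A protein probed at 4.33 µg/mL on printed slides; score merges bound-protein fluorescence near 667 nm with spot signal-to-noise.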 The following applies: INHBA, higher = more signal.
Test [11] has as its system Human papillomavirus type 1a protein E7 (residues 44-93). The experiment in a line: small molecules binding HPV E7 44-93 – biochemical, small-molecule microarray, residues 44-93, 635 nm fluorescence, primary screen (AID 1108).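 Note: E7 fragment applied at 1 µg/mL in TBST for 1 h at 4 C; score combines spot fluorescence with its signal to noise ratio.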 The following applies: fluorescence 635 nm, higher = more signal.
The nature of test [12]: hepatitis C replication reporter changes, two-sided – Huh7 cells, luciferase reporter, HCV replication inhibitor project, primary screen (AID 1109).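 Note: huh7 hepatoma cells harbouring a luciferase neomycin HCV replicon reporter; luciferase luminescence as measure of HCV replicon replication; test concentration not given here.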 The following applies: Huh7 HCV replicon luciferase reporter, 48 h; higher = more signal.
Test [13] deals with Left-right determination factor 2 (Homo sapiens) (UniProt O00292). The experiment in a line: small molecules binding LEFTY2 protein – biochemical, small-molecule microarray, 635 nm fluorescence scan, primary screen (AID 1110). The following applies: higher = more signal.
Test [14] addresses Calmodulin-1 (Homo sapiens) (UniProt P0DP23). As to the kind of experiment: small molecules binding calmodulin-1 with EGTA – biochemical, small-molecule microarray, Cy5-labelled CALM1, profiling panel (AID 1111).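 Note: labelled calmodulin applied in Tris saline Tween buffer holding calcium plus EGTA and DTT.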 The following applies: Cy5-CALM1 binding fluorescence, higher = more signal.
Test [15] shares this target. The experiment in a line: small molecules binding Ca-loaded calmodulin-1 – biochemical, small-molecule microarray, Cy5-labelled CALM1, plus calcium, artefact control for SMM control-protein annotation, profiling panel (AID 1112).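 Note: score merges spot fluorescence with signal to noise from triplicate slides.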 The following applies: Cy5-CALM1 binding fluorescence, higher = more signal.
A short description of test [16]: probe aWnt5a binding to arrayed compounds – biochemical, biotinylated probe, 635/667 nm fluorescence, primary screen (AID 1113).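 Note: score merges 667 nm fluorescence intensity with signal-to-noise per printed feature.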 The following applies: small-molecule microarray, higher = more signal.
Test [17] is described as follows: probe aShh binding to arrayed compounds – biochemical, biotinylated probe, 635/667 nm fluorescence, primary screen (AID 1114).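 Note: probe is biotin-labelled aShh protein from a stem cell growth factor screen; measures binding of labelled protein to compounds printed on the slide; score merges feature fluorescence at 667 nm with signal-to-noise.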 The following applies: small-molecule microarray, higher = more signal.
Test [18] can be described thus: probe aNog binding to arrayed compounds – biochemical, biotinylated probe, 635/667 nm fluorescence, primary screen (AID 1115).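 Note: probe is biotinylated aNog protein used at 0.15 µg/mL for 1 h at 4 C; z-score combines 667 nm fluorescence of each spot with its signal to noise.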 The following applies: small-molecule microarray, higher = more signal.
Test [19] concerns the target Torsin-1A-interacting protein 1 (Homo sapiens) (UniProt Q5JTV8). As to the kind of experiment: compound microarray binding of lysate hLAP1 – cell lysate, small-molecule microarray, COS7 lysate, 635/667 nm fluorescence, primary screen (AID 1116). The following applies: 635 nm fluorescence, higher = more signal.
In test [20] the target is Alpha-bungarotoxin (Bungarus multicinctus) (UniProt P60615). The experiment in a line: compounds binding labelled alpha-BTX control protein – biochemical, small-molecule microarray, Alexa647 label, 635/667 nm fluorescence, artefact control for SMM control protein annotation, profiling panel (AID 1117). The following applies: alpha-BTX-A647 binding fluorescence, higher = more signal.
Sequence of Alpha-bungarotoxin (Bungarus multicinctus) (P60615 whole entry, looked up): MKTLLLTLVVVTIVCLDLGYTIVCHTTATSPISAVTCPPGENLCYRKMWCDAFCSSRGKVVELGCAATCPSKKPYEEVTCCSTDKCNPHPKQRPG

Sequence of Fibroblast growth factor 10 (Homo sapiens) (O15520 whole entry, looked up): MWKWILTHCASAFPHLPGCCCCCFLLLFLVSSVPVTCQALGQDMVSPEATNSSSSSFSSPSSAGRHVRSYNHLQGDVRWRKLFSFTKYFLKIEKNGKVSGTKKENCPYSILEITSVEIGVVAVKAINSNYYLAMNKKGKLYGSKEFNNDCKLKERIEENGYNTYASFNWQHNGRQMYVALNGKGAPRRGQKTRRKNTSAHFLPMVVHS
Sequence of Torsin-1A-interacting protein 1 (Homo sapiens) (Q5JTV8 whole entry, looked up): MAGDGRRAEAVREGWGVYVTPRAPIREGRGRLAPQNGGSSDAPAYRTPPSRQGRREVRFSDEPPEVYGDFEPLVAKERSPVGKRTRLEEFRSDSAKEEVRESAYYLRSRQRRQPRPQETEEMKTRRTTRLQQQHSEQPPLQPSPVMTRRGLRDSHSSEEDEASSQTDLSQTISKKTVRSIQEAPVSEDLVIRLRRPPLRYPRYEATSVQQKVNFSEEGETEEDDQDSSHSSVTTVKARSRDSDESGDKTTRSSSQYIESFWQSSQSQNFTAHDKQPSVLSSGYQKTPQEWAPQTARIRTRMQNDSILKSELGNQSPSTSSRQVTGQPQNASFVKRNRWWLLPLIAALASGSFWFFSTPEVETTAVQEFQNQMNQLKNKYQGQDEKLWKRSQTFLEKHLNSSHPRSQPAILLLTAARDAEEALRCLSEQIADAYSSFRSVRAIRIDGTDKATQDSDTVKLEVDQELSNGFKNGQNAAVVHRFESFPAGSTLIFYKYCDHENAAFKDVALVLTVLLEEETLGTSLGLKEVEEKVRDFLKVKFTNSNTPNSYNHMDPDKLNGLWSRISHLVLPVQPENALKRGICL
Sequence of Dickkopf-related protein 1 (Homo sapiens) (O94907 whole entry, looked up): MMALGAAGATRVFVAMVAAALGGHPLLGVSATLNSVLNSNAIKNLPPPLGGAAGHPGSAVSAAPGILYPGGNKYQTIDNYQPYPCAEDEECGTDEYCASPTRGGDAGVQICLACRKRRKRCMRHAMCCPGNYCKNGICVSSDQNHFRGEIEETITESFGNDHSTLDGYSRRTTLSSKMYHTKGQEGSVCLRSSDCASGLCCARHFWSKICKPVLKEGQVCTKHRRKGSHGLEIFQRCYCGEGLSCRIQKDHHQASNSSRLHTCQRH
Sequence of Left-right determination factor 2 (Homo sapiens) (O00292 whole entry, looked up): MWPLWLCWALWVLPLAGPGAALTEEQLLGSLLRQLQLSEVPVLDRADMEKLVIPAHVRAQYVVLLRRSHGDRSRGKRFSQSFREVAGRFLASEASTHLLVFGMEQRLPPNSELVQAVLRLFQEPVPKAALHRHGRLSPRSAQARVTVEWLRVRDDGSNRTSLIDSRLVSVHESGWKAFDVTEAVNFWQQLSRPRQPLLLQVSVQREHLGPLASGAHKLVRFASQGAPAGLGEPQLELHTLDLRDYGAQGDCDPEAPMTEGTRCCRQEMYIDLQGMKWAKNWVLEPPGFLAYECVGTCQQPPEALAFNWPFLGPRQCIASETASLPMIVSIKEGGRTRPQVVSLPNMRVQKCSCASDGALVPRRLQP
Sequence of Follistatin-related protein 3 (Homo sapiens) (O95633 whole entry, looked up): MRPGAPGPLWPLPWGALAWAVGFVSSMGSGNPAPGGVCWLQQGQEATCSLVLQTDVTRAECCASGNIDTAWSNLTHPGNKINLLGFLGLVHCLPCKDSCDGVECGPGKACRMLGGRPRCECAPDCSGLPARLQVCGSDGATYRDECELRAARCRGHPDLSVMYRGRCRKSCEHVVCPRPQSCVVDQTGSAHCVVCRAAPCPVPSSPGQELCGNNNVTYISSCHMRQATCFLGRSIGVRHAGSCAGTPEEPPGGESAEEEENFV
Sequence of Epidermal growth factor receptor (Homo sapiens) (P00533 whole entry, looked up): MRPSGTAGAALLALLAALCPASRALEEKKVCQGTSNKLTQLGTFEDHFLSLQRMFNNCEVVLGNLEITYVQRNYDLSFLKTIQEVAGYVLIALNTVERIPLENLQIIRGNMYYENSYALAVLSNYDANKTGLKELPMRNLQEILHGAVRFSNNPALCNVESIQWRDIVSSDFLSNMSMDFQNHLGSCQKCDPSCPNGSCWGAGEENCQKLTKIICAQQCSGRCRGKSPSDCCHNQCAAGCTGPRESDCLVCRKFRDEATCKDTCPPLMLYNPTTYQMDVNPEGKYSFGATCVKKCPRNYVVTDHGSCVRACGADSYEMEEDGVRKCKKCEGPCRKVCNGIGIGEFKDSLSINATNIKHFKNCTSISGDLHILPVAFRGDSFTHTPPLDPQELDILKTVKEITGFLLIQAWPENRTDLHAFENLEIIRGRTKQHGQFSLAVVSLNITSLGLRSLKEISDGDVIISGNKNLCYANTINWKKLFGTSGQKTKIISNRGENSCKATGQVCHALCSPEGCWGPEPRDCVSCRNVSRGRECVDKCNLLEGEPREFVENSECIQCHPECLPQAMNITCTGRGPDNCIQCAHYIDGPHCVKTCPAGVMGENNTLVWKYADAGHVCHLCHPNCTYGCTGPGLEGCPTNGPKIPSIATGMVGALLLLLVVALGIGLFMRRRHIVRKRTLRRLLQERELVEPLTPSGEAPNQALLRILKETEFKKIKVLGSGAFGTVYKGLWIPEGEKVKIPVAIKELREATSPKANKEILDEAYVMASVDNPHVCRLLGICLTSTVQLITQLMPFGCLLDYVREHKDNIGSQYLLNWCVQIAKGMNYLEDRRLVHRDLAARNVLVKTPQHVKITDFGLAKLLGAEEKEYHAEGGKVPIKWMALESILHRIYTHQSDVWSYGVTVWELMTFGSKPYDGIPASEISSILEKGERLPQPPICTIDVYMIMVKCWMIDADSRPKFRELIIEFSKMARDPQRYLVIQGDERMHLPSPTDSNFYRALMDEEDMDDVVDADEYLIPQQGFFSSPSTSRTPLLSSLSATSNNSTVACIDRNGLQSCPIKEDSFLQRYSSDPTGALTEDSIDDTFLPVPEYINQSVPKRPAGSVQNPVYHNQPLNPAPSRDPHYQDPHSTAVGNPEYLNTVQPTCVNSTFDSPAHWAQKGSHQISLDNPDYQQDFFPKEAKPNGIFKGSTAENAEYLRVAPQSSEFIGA

In the case of `COc1cc(C(O)C2C=CC3C(=O)N(c4ccccc4)C(=O)C3N2Nc2ccccc2)cc(OC)c1OC` (stereo not given), the composite z-score in test [1] is 1.27; in test [2], 1.03; in test [3], 1.13; in test [5] it was 1.25; in test [6], 1.31; in [7] it was -0.304. Besides, the composite z-score was 1.07 in [8]; -0.586 in test [9]; 0.484 in [10]; 1.46 in test [11]; -0.0844 in [13]; 1.84 in test [14]. In addition, the composite z-score came to 0.613 in [15]; 0.0472 in test [16]; 0.551 in test [17]; 1.66 in test [18]; 1.6 in test [19]; 1.9 in test [20]. In addition, the z-score is 1.28 (inactive) in test [4] and -0.63 in [12].
`O=C(NCCN1CCOCC1)[C@@H]1c2ccccc2C(=O)N(Cc2ccc(OC(F)(F)F)cc2)[C@H]1c1ccc(CO)cc1`: the composite z-score in test [1] was -0.0284; in [2], 0.0779; in [3], 1.18; in [5], -0.738; in [6], 0.0049; in test [7], -0.611. Also, the composite z-score in test [8] was 0.417; in test [9] it was -1.14; in test [10] it was -0.252; in [11], 1.25; in test [13], -0.622; in [14], 0.749. Besides, the composite z-score in [15] was 0.337; in test [16], -0.11; in test [17], 0.0756; in [18] it was 0.99; in test [19], 1.19; in [20] it was 0.0007. The z-score in [4] is 0.709 (inactive); in test [12], -1.29.
As to `COCCOC(=O)N1C(=O)[C@@]2(c3cc(C#CC4(O)CCCCCC4)ccc31)[C@H](c1ccc(O)cc1)N1[C@H](c3ccccc3)[C@H](c3ccccc3)OC(=O)[C@H]1[C@@H]2C(=O)N1CCCCCCC1`, the composite z-score was determined as 1.08 in test [1]; 1.2 in test [2]; 0.771 in test [3]; 1.28 in test [5]; 1.29 in test [6]; 0.314 in test [7]. Moreover, the composite z-score in test [8] is 1.05; in [9] it was 0.112; in test [10], 1.72; in [11], -0.622; in test [13], 0.298; in test [14], -0.39. The composite z-score was -0.631 in test [15]; 0.0742 in test [16]; 0.0907 in test [17]; 2.25 in [18]; 1.88 in test [19]; 0.88 in test [20]. In addition, the z-score in test [4] is -0.803 (inactive); in [12] it was -1.05.
Turning to `COC(=O)[C@@]1(Cc2ccccc2)[C@H]2c3cc(C(=O)N(C)C)n(CCO)c3C[C@H]2CN1C(=O)c1ccccc1`, the composite z-score in [1] is 0.621; in [2] it was 1.25; in test [3], 1.21; in test [5], 0.909; in [6] it was 0.594; in [7] it was -0.745. Moreover, the composite z-score in test [8] was -0.181; in test [9] it was -0.994; in test [10], -0.206; in test [11], 0.56; in test [13] it was 0.145; in test [14] it was 2.07. Moreover, the composite z-score was 1.27 in test [15]; 0.0511 in test [16]; 0.0005 in test [17]; 0.623 in [18]; 0.952 in test [19]; 0.723 in test [20]. Moreover, the z-score is 0.395 (inactive) in [4] and -0.766 in test [12].
Take `COC(=O)[C@@]1(Cc2ccccc2)[C@H]2c3cc(C(=O)N(C)C)n(Cc4ccc(C(F)(F)F)nc4)c3C[C@H]2CN1C(=O)c1ccccc1`: the composite z-score in [1] is 1.52; in test [2] it was 1.17; in test [3], 1.24; in [5] it was 1.08; in test [6], 1.12; in [7] it was -0.405. The composite z-score was 0.885 in [8]; -0.547 in test [9]; 0.822 in [10]; 1.49 in test [11]; -0.287 in test [13]; 1.9 in test [14]. The composite z-score came out at 1.14 in test [15]; 0.223 in [16]; 0.941 in test [17]; 2.05 in test [18]; 1.91 in [19]; 0.82 in test [20]. Also, the results for the z-score in test [4] and in test [12] were -1.16 (inactive) and -1.3, respectively.
